# A selection: hits, their analogues and other compounds. The true share with any hit is near 3.7%.
# BoNT-F LC inh: BoNT/F light chain protease inhibitors, primary screen, biochemical, flow cytometry, MLPCN library; hit rate 0.22% among 360,000; Multiplex microsphere protease cleavage assay; Botulinum neurotoxin type F light chain protease (Clostridium botulinum); inhibition, % at 10 µM; in the data active means inhibition above about 35%, passing the limit was not always enough; inconclusive means no clear call, values can overlap the other calls
# BoNT-A LC inh2: BoNT/A light chain protease inhibitors, primary screen, biochemical, flow cytometry, MLPCN library | Botulinum neurotoxin type A light chain protease (Clostridium botulinum A str. ATCC 3502) | multiplex microsphere protease substrate cleavage | inhibition, % at 10 µM | hit rate 0.17% among 360,000
# Anthrax LF prot: Bacillus anthracis LF protease inhibitors, primary screen, biochemical, multiplex microsphere, MLPCN library. Lethal factor (Bacillus anthracis), P15917. multiplex microsphere protease cleavage assay. inhibition, % at 10 µM. hit rate 0.12% among 360,000
# Target sequence (P15917 whole entry, looked up): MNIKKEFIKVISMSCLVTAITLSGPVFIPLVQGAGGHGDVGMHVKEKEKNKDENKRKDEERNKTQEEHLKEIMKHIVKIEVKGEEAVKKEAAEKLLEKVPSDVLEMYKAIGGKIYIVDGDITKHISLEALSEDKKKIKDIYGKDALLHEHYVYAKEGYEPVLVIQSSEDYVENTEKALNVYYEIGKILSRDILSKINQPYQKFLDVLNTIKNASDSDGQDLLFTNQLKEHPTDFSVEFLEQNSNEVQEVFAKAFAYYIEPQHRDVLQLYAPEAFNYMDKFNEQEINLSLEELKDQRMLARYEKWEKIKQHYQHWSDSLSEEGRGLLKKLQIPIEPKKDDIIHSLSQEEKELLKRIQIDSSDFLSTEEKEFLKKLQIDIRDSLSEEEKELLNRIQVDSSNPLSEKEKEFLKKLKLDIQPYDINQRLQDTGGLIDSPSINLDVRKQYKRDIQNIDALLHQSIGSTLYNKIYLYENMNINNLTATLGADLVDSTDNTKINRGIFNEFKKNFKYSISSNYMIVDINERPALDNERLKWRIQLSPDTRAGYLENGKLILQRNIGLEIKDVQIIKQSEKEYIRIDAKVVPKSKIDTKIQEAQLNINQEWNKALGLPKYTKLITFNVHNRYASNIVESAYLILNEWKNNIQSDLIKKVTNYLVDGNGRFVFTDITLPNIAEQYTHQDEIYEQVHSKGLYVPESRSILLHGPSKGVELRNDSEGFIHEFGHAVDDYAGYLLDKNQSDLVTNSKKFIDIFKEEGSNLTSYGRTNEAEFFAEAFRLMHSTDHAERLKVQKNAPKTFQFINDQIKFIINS
# Bead autofluor: flagged as autofluorescent in microsphere protease counterscreen. fluorescence intensity (no concentration beside the values). compound autofluorescence counterscreen, microsphere flow cytometry; active compounds read high. hit rate 3.1% among 360,000. AID 624483; in the data active means fluorescence intensity above about 16000; inconclusive means no clear call, values can overlap the other calls
# MazF activator: activators of E. coli MazEF toxin-antitoxin RNase, primary screen, biochemical, fluorescence, uHTS. hit rate 0.32% among 350,000. activation, % at 20 µM. FAM/BHQ RNA-DNA oligo cleavage fluorescence, 5 h. Endoribonuclease toxin MazF (Escherichia coli (strain K12)), P0AE70; in the data active means activation above about 50%
# Numbers stand for hits; - = inactive; ? = inconclusive; . = no result shown. Unless noted, no stated cut-off is given here; in the data, active means inhibition above about 30%; inconclusive means no clear call, values can overlap the other calls; inactive means below that.
SMILES,BoNT-F LC inh,BoNT-A LC inh2,Anthrax LF prot,Bead autofluor,MazF activator
O=c1[nH]c(=O)n(C2CCCCC2)c(O)c1/C=C/C=Nc1ccccc1,-,-,-,-,95.6
CCN(Cc1ccccc1)S(=O)(=O)c1nc2nc(C)c(C)c(C)n2n1,-,-,-,17154,-
CCc1nc2c(OCC3COc4ccccc4O3)cccn2c1N(C)C(=O)c1ccccc1F (centres undefined),-,-,-,-,.
O=[N+]([O-])c1cc(-c2ccc(/C=N/n3cnnc3)o2)ccc1Cl,-,-,-,-,-
CC1=C(C(=O)N2CCCCCC2)CC(CC(=O)NCCCCc2ccccc2)C(=O)N1Cc1ccccc1 (centres undefined),-,-,-,-,.
CC1=CC(C)(C)N(C(=O)c2ccccc2)c2ccc(C)cc21,-,-,-,-,-
CC(C)CCNC(=O)C(c1ccco1)N(Cc1ccccc1)C(=O)c1snc(C(N)=O)c1N (centres undefined),-,-,-,22391,-
COc1ccc(/C(O)=C2/C(=O)C(=O)N(CCCN3CCOCC3)C2c2ccc(N(C)C)cc2)cc1 (centres undefined),-,-,-,-,-
COc1cccc(-c2ccc(=O)n(CC(=O)NCCN3CCOCC3)n2)c1,-,-,-,25197,-
CCNc1nc(Cl)nc(NC(C)C)n1,-,-,-,-,-
CCC(CC)NC(=O)CSc1ccc(S(=O)(=O)N2CCCCC2)cn1,-,-,-,-,-
O=C(CSc1ccccn1)N1CCN(c2cccc(Cl)c2)CC1,-,-,-,-,-
C=CCn1c(SCC(=O)NCC2CCCO2)nc2scc(-c3ccco3)c2c1=O (centres undefined),-,?,-,22083,-
COc1cc(C(=O)N2CCC(NC(=O)C(Cc3ccccc3C)NC(C)=O)CC2)cc(OC)c1OC (centres undefined),-,?,-,21354,-
Cc1cc2cc(C)c3nnc(SCC(=O)Nc4ccc(S(=O)(=O)N5CCCCC5C)cc4)n3c2cc1C (centres undefined),-,-,-,-,-
O=c1[nH]nc(Cc2ccc3ccccc3n2)c2ccccc12,-,-,-,-,73.7
CC(=O)c1sc(=S)n(-c2ccc(Cl)cc2)c1C,-,-,-,-,-
O=C(c1cnn2c(C(F)(F)F)cc(-c3ccc4c(c3)OCO4)nc12)N1CCCC1,-,?,-,21315,-
COc1ccc(OC)c(NC(=O)Nc2nnc([C@@H]3O[C@H](CO)[C@@H](O)[C@H]3O)s2)c1,-,-,-,-,.
CC(C)(C)OC(=O)N1C(=O)[C@](OC(=O)c2ccccc2)(c2ccccc2)c2cccc(F)c21,-,-,-,-,.
CCCN(CCC)C(=O)C1CCN(c2cc(C)nc3c(-c4ccc(OC)c(OC)c4)c(C)nn23)CC1,-,-,-,-,-
Cc1ccc2nc(NC(=O)Cc3cccs3)sc2c1,-,-,-,21273,-
CCN(CC)C(=O)c1ccc2nc(-c3ccccc3)c(-c3ccccc3)nc2c1,-,-,-,-,-
O=C1NC2(CCCC2)N=C1c1ccc(Cl)cc1,-,-,-,23960,-
COc1ccc(NC(=O)c2cc(-c3cccnc3)nc3c(C)c(C)ccc23)c(OC)c1,-,-,-,17562,-
SMILES,BoNT-F LC inh,BoNT-A LC inh2,Anthrax LF prot,Bead autofluor,MazF activator
c1ccc(COc2ccc(CNCc3cccs3)cc2)cc1,-,-,-,20591,-
N#Cc1c2n(c3c(=O)n(Cc4ccccc4Cl)cnc13)CCCCC2,-,-,-,-,-
O=c1[nH]c(=O)n(-c2ccccc2)c(O)c1/C=C/C=Nc1ccccc1,-,-,-,-,-
CCOC(=O)c1cc2c(=O)n3ccccc3nc2n(C(C)C)c1=NC(=O)c1c(-c2ccccc2Cl)noc1C,-,38.6,-,-,-
CC(=O)C1C(c2ccc3ncccc3c2)NC(=O)NC1(O)C(F)(F)F (centres undefined),-,-,-,22750,-
Cn1cc([N+](=O)[O-])c(C(=O)Nc2ccn(Cc3c(F)c(F)cc(F)c3F)n2)n1,-,?,-,23100,-
CC[n+]1c(/C=C/C=C/N(C(C)=O)c2ccccc2)sc2ccccc21,?,?,?,-,154.0
COC(=O)COc1ccc(S(=O)(=O)NCc2cccnc2)cc1C,-,-,-,17503,-
CCOc1ccc(-c2nnc(SCC(=O)N(CC)CC)n2N)cc1,-,-,-,21180,-
CN(C)c1nc2c(c(N)nn2-c2ccc(Cl)cc2)c(=O)o1,-,?,-,19528,-
CC(CN1CCN(C)CC1)OC(=O)c1ccc(Cl)cc1Cl (centres undefined),-,?,-,16186,-
CC(=O)Oc1ccc2oc(-c3ccccc3)c(C(N)=O)c2c1,.,.,.,.,-
Cc1ccc(N2CC(C(=O)Nc3nccs3)CC2=O)cc1Cl (centres undefined),-,-,-,23923,-
